Key:
ETS1 [1] = biological target: T1, ETS1 (UniProt P14921); assay: ETS1 binding intensity (PBM fluorescence), ETS1 alone (arbitrary fluorescence units); higher = stronger binding; details: ETS1 concentration 1 nM; RUNX1 concentration 0 nM
T1 sequence: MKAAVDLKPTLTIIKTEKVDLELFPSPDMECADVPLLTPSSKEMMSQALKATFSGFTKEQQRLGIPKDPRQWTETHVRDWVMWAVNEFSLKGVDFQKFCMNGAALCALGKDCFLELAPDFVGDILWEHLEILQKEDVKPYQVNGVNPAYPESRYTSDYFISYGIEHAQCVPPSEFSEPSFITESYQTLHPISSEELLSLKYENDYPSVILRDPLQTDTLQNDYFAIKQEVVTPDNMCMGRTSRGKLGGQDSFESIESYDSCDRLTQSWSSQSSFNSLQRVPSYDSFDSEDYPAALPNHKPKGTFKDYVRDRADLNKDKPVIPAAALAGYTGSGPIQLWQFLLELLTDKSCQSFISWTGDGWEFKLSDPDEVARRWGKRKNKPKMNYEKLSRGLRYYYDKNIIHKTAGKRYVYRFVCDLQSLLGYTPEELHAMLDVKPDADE

RUNX1 [2] = biological target: RUNX1 (UniProt Q01196); assay: RUNX1 binding intensity (PBM fluorescence), RUNX1 alone (arbitrary fluorescence units); higher = stronger binding; details: RUNX1 concentration 2 nM; ETS1 concentration 0 nM
Protocol: (§1)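 Cooperative gcPBM on 36-bp genomic probes with neighbouring ETS1 and RUNX1 sites. Recombinant human RUNX1 (2 nM) was incubated alone or with ETS1 (25 nM) and detected with anti-RUNX1 antibody plus Alexa488 secondary. Values are medians over 4 replicate spots; the RUNX1+ETS1 data were normalised to the RUNX1-only data. The probes sit in constant array flanks that are not printed.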

ETS1 [3] = biological target: T1, ETS1; assay: ETS1 binding intensity (PBM fluorescence) in presence of RUNX1, normalised to ETS1-only experiment (arbitrary fluorescence units); higher = stronger binding; details: ETS1 concentration 1 nM; RUNX1 concentration 25 nM
RUNX1 [4] = biological target: RUNX1 (UniProt Q01196); assay: RUNX1 binding intensity (PBM fluorescence) in presence of ETS1, normalised to RUNX1-only experiment (arbitrary fluorescence units); higher = stronger binding; details: RUNX1 concentration 2 nM; ETS1 concentration 25 nM
Protocol: as §1
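Throughout, for RUNX1 binding intensity (PBM fluorescence) in presence of ETS1, normalised to RUNX1-only experiment: Full-length recombinant human ETS1 or RUNX1 bound to double-stranded 36-bp genomic probes on microarrays, detected by protein-specific primary antibody and Alexa488 secondary, spot fluorescence as median of four replicate spots.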
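Throughout, for RUNX1 binding intensity (PBM fluorescence), RUNX1 alone: Full-length recombinant human RUNX1 bound to double-stranded 36-bp genomic probes on a high-density microarray, scored as Alexa488 fluorescence per spot via anti-RUNX1 antibody, median of four replicate spots.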

Sequence of RUNX1 (Q01196 whole entry): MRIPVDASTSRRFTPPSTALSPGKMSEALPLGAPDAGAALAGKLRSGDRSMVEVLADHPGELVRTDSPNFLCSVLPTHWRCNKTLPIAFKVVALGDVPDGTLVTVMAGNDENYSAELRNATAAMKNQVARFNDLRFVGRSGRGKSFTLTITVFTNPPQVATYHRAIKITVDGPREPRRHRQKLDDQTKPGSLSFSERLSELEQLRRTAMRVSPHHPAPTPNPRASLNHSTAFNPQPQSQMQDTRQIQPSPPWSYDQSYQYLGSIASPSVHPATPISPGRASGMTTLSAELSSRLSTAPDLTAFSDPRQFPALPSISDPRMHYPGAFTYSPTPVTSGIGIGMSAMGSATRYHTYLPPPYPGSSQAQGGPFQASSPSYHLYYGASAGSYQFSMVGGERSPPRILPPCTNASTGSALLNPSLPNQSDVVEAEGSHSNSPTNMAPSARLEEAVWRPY

Row | Sequence | ETS1 binding intensity (ETS1 [1]) | RUNX1 binding intensity (RUNX1 [2]) | ETS1 binding intensity (ETS1 [3]) | RUNX1 binding intensity (RUNX1 [4])
1 | TTGTCTGCATCCTGTGCTGTGTGGTAGCTCTGGGTT | 510 | 702 | 541 | 1490
2 | CACCGACCGGAAGGGCCCCAAGGATCCCCGCAGCAG | 2130 | 831 | 2710 | 1380
3 | ACAGCTCACACAGGAAATACAAACCTCAAAAAGCAA | 2600 | 1070 | 7480 | 1670
4 | TTGCTCCCGGAAGCCCCGCCCGACCGCGGCTCCTGA | 999 | 865 | 1970 | 1210
5 | TGTGAACTGACAGGATGTGGTACAAGGCTTACAAAG | 4830 | 730 | 8820 | 1780
6 | TCACTCTAACAGGATATTGTGGTTAACTATGTTGCC | 2460 | 2580 | 17400 | 14800
7 | TTTACAGGAAATATCCAGAACAGGTAAACCCACAGA | 778 | 796 | 1630 | 926
8 | ACTGAACAAACCGGATGTGGTTCCCACCTGCAATCT | 25000 | 850 | 29500 | 11400
9 | CCTGCCGAGGAAGTCCCACGTCACTGCGGTTAGAGT | 356 | 1670 | 2090 | 3000
10 | ACTATTTTTAGACTTCCCCACCCCGCAGTTTCAAGG | 601 | 1270 | 554 | 1010
11 | ACAGGAAGTGTCTCTATAGAAACCAAACCACAGAAA | 1270 | 935 | 7500 | 949
12 | CTCAGGAATGCGGAAGTGCTCTGTGGGCACCCACCA | 2970 | 707 | 5950 | 1560
13 | CAACTGACCGGACAGAACACAGCCACAAAACACGAG | 512 | 944 | 507 | 824
14 | TGAGCAAGTTCCTTCCTGTCTGTGGTCCAGGGTTTA | 757 | 747 | 881 | 1510
15 | ATCTTGGCCCATATCCTGTGGTGTTCTGCTAGAGGT | 768 | 791 | 843 | 1290
16 | AAACTCCCCCACTTCCGCCCACAGCCCTCTGGGCTT | 2010 | 984 | 2120 | 3490
17 | ACCCAGGAGGCGGAAGTTGTGGTGAGCCGAGATCGC | 4020 | 862 | 11600 | 3150
18 | TCTAGTAAAAGAGGAAGTTCTTAACCACATTTCCAT | 2100 | 1020 | 9250 | 1620
19 | GACCAATGTAAACAAGGATGTGGGTTCTCCGGGCAC | 929 | 706 | 2030 | 928
20 | GTGGCCTCTTCAACAGGAAACCACAATATTTTTGTT | 4610 | 1410 | 10500 | 2710
